High-throughput results (PubChem)
Shown are actives, neighbours in structure and some others; about 3.2% of the full set was active somewhere.
rRNA inh HTS: selective bacterial rRNA inhibition in E. coli; GFP signal change (wild-type ribosome), % (no concentration beside the values); E. coli WT GFP vs humanized-ribosome RFP mutants, fluorescence, 24 h; stronger effect = lower value; DMSO median 0, no signal -100; AID 720706; actives 1.6% (n = 350,000);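 active = significant combined selectivity score with lowered wild-type GFP, culture density cut under 30%, mutant RFP and density less affected; inactive = any of these conditions unmet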
PGC1a acetyl inh: lowers PGC1a acetylation signal in U2OS cells | actives 0.17% (n = 350,000) | AlphaScreen anti-acetyl-lysine; with virally co-expressed GCN5 acetyltransferase | inhibition, % at 15.6 µM;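 active = every replicate shows inhibition of at least 40%; inconclusive = mean inhibition at least 40% but some replicate below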;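 also: 0% = neutral control wells and 100% = positive control wells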
GSIS activator: GLuc luminescence reporter in INS-1E cells, primary screen for activators of glucose-dependent secretion of insulin. INS-1E GLuc reporter insulin secretion, 2-3 h. activation, % at 16.6 µM. actives 0.61% (n = 370,000). AID 743287;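 active = lowest replicate activation of at least 40%, so every replicate reaches that level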;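 also: 0% = median of neutral control wells and 100% = median of IBMX positive control wells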
ERAP1 inh: inhibitors of human ERAP1 aminopeptidase; AID 652197; inhibition, % at 10.7 µM; recombinant ERAP1, Leu-AMC fluorescence, 60 min; Q9NZ08; actives 0.15% (n = 340,000);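 active = mean replicate inhibition of at least 30%, or all replicates individually reaching that 30% level; inactive = mean below 30% and not every replicate reaching it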;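 also: 0% = neutral control wells and 100% = L-leucinethiol positive control wells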
Target sequence (Q9NZ08 whole entry, looked up): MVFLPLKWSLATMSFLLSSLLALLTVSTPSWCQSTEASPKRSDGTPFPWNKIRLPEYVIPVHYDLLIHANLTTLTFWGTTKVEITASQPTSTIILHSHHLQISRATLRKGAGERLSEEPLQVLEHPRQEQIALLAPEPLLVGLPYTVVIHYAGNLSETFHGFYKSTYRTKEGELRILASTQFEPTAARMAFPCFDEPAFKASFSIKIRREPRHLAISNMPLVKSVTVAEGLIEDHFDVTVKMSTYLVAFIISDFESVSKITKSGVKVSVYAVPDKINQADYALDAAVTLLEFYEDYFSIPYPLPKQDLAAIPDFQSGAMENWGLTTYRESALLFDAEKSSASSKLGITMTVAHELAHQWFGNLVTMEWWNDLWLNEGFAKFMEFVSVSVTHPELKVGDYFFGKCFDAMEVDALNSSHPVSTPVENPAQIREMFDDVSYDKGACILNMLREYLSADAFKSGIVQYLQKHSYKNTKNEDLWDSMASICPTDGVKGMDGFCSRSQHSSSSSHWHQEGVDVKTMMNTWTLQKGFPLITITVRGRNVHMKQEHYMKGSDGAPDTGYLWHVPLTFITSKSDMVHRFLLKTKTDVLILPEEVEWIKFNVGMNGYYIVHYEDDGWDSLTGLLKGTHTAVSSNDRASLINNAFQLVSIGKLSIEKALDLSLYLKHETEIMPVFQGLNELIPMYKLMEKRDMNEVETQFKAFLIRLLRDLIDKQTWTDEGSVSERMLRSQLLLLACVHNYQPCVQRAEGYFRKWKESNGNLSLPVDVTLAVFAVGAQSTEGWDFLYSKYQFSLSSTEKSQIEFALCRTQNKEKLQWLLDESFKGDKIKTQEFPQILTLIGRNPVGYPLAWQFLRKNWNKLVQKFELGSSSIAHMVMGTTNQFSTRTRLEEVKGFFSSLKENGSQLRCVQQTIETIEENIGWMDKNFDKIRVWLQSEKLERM
DENV2 CPE rescue: protects cells from dengue virus 2 cytopathic effect; DENV2-infected cells, cytopathic effect rescue, plate reader; CPE inhibition, % at 9.99 µM; actives 1.7% (n = 350,000); AID 651640; in the data active = CPE inhibition above about 20%, passing the limit was not always enough; inconclusive = no clear call, values can overlap the other calls; tested in BHK-21 cells;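 also: 0% = median of neutral control wells and 100% = median of positive control wells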
CaV13 FRET inh: Disruptors of the CACNA1D IQ motif to Ca2+-dependent inactivation inhibitor domain association, primary screening, Förster resonance energy transfer in intact living …. HEK cells, CFP/YFP FRET ICDI-IQ, plate reader, 10 min; percent FRET-ratio fall versus neutral wells. inhibition, % at 12.3 µM. actives 0.098% (n = 340,000). AID 743397;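 active = mean replicate inhibition of at least 30% and at least 1% of replicates passing that level; inconclusive = only one of the two criteria is met; inactive = neither criterion is met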;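 also: 0% = median of the neutral control wells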
Numbers without * were called inactive; ? = inconclusive; . = no result given.

SMILES	rRNA inh HTS	PGC1a acetyl inh	GSIS activator	ERAP1 inh	DENV2 CPE rescue	CaV13 FRET inh
Cc1ccc(S(=O)(=O)N2[C@@H](c3ccccc3F)C(C(=O)O)=CC[C@H]2c2ccc3c(c2)OCO3)cc1	-20.9*	.	-8.3	-1.2	-9.0	-11.4
COc1ccc(S(=O)(=O)N(C)C[C@H]2Oc3ccc(N(C)C)cc3CC(=O)N([C@H](C)CO)C[C@H]2C)cc1	-2.3	-6.2	-8.3	-20.0	-15.0	.
COc1ccc(NC(=O)c2oc3ccccc3c2NC(=O)C2CCCO2)cc1OC (stereo not drawn)	-36.8*	-1.3	2.9	5.6	.	-6.2
C[C@@H]1CN([C@@H](C)CO)C(=O)c2cc(C#Cc3ccc(F)cc3)cnc2O[C@@H]1CN(C)C(=O)Nc1ccc(F)cc1	.	10.7	.	0.6	-1.1	.
CN1C(=O)c2cc(NC(=O)c3cccc(F)c3)ccc2OC[C@H]2O[C@@H](CC(=O)N3CCc4ccccc4C3)CC[C@@H]21	-26.2*	-6.4	-9.2	0.2	6.0	.
CCCNC(=O)N1CC2(CCN(CC3CCCC3)CC2)c2c([nH]c3cc(OC)ccc23)[C@@H]1CO	4.2	.	16.3	0.6	29.8*	.
CC(C)C[C@@H](C)C(=O)N(Cc1ccccc1)c1ccccc1	-34.8*	.	13.5	-0.1	18.5	-4.8
COc1cccc(-n2c(=O)c3ccccc3n(CC(=O)NCC3CCCO3)c2=O)c1 (stereo not drawn)	4.2	.	75.5*	-1.7	-5.1	-2.2
COc1ccc2c3c([nH]c2c1)[C@H](CO)N(C(=O)c1cccnc1)CC31CCN(C(=O)c2cccnc2)CC1	3.4	2.3	17.0	0.9	10.0	.
COc1cccc(N2CCN(C(=O)c3cccc(NC4=NC5CS(=O)(=O)CC5S4)c3)CC2)c1 (stereo not drawn)	3.2	-1.6	8.8	2.9	34.8*	-7.7
COCC1=C([C@H](O)c2ccccc2)[C@H](CO)[C@@H]2C(=O)N(C)C(=O)[C@@H]2C1	.	2.3	.	-1.4	-3.9	.
O=C(Nc1ccc([N+](=O)[O-])cc1)NN1CCCCCC1	-1.6*	-5.0	-23.1	-3.2	0.2	-6.2
CCCNC(=O)N(C)C[C@@H]1Oc2cc(C#C[C@H](C)O)ccc2S(=O)(=O)N([C@H](C)CO)C[C@H]1C	4.3	-10.1	30.4	0.4	0.9	-7.3
O=C(C[C@H]1CC[C@H](NC(=O)Cc2ccccn2)[C@@H](CO)O1)NCCc1ccccc1	3.0	-7.8	-8.9	0.9	-7.7	.
Cc1cc(C)n(CC(=O)n2c3ccccc3c3ccccc32)n1	.	-0.1	52.9*	.	.	-5.6
C=Cn1cc[n+](CC(=O)c2cc(C(C)(C)C)c(O)c(C(C)(C)C)c2)c1	-19.4*	3.5	-22.8	1.0	?	3.0
O=C(C[C@H]1CC[C@@H]2[C@H](COC[C@@H](O)CN2S(=O)(=O)c2ccc(Oc3ccccc3)cc2)O1)Nc1ccccc1	-7.4	-7.4	-16.0	-0.2	0.0	.
COc1ccc(C(CNC(=O)c2cccc3cccnc23)N(C)C)cc1 (stereo not drawn)	-2.5	-17.3	9.2	3.7	45.7*	-7.3
O=C(Nc1ccccc1Cl)c1ccc(COc2ccc3c(c2)CCC3)cc1	.	-2.3	-5.9	.	.	-18.7
Cc1noc(C)c1NC(=O)N(C)C[C@H]1OCCCC[C@@H](C)Oc2ccc(NC(=O)Nc3ccc4c(c3)OCO4)cc2C(=O)N([C@@H](C)CO)C[C@H]1C	1.7	-14.3	1.6	-2.7	0.9	.
C[C@H]1CN([C@@H](C)CO)C(=O)c2cc(NS(=O)(=O)c3ccc(Cl)cc3)ccc2O[C@@H]1CN(C)S(=O)(=O)c1cccs1	-1.1	1.3	-4.5	0.0	39.2*	.
COc1cccc(S(=O)(=O)N[C@H]2CC[C@@H](CC(=O)NCc3ccc(Cl)cc3)O[C@H]2CO)c1	-7.1	-0.5	-10.1	2.4	6.8	.
O=C1c2cccc3cccc(c23)C(=O)N1c1ccccc1Cl	-31.6*	.	-0.1	1.1	9.1	-6.0
C[C@@H]1CN([C@H](C)CO)C(=O)c2cc(NS(=O)(=O)c3ccc(F)cc3)ccc2O[C@@H](C)CCCCO[C@@H]1CN(C)C(=O)NC1CCCCC1	-1.5	-0.3	-31.0	-3.3	14.3	.
COc1ccc([C@@H]2CC=C(C(=O)O)[C@H](c3ccccc3F)N2S(=O)(=O)c2ccc(C)cc2)cc1OC	-5.1	.	-8.2	-0.4	35.6*	-10.0
SMILES	rRNA inh HTS	PGC1a acetyl inh	GSIS activator	ERAP1 inh	DENV2 CPE rescue	CaV13 FRET inh
COc1cccc(-c2ccc3c(c2)O[C@@H](CN(C)Cc2cncnc2)[C@H](C)CN([C@H](C)CO)S3(=O)=O)c1	-11.1	-0.1	-13.5	1.6	7.2	.
C[C@@H]1CN([C@H](C)CO)C(=O)Cc2cc(NS(=O)(=O)c3ccc(Cl)cc3)ccc2O[C@H]1CN(C)C(=O)NC1CCCCC1	1.0	-3.0	4.6	-2.5	36.5*	.
C[C@@H]1CN([C@H](C)CO)S(=O)(=O)c2ccc(C#C[C@@H](C)O)cc2O[C@@H]1CN(C)C(=O)CN(C)C	5.9	9.1	14.4	-0.8	-1.9	.
COc1ccc2c3c([nH]c2c1)[C@@H](CO)N(S(C)(=O)=O)CC31CCN(Cc2ccccc2)CC1	-2.4	.	-0.8	.	.	.
CC=Cc1ccc2n(c1=O)C[C@H]1[C@H](CO)[C@@H](C(=O)NCCC)N(Cc3cocn3)[C@@H]21 (mixture of isomers)	2.5	.	-0.1	4.2	78.4*	.
CC(C)(C)NC(=O)c1ccc(Sc2ccccc2)c([N+](=O)[O-])c1	.	80.8*	7.4	.	.	.
O=[N+]([O-])c1ccc(S(=O)Cc2ccccc2)c([N+](=O)[O-])c1 (stereo not drawn)	14.8	.	117.2*	0.5	0.3	-7.2
C[C@@H]1CN([C@H](C)CO)C(=O)c2cccc(N(C)C)c2O[C@H]1CN(C)Cc1ccncc1	-1.6	8.6	5.2	-0.3	20.2*	.
Cc1c(NC(=S)N/C(=N/S(=O)(=O)c2ccccc2)c2ccccc2)c(=O)n(-c2ccccc2)n1C	5.5	1.4	43.5*	3.0	-12.4	-6.2
COc1cc(OC)nc(Oc2ccccc2C(=O)Oc2ccccc2Cl)n1	-22.7*	-12.8	-2.5	6.5	10.6	-6.1
CC(C)NC(=O)N(C)C[C@@H]1OCCCC[C@@H](C)Oc2ccc(NC(=O)Nc3ccc(F)cc3)cc2C(=O)N([C@H](C)CO)C[C@H]1C	-2.4	-19.0	-6.4	-1.5	1.6	.
C[C@@H]1CCCCO[C@@H](CN(C)S(=O)(=O)c2cn(C)cn2)[C@@H](C)CN([C@@H](C)CO)C(=O)c2cc(NC(=O)Nc3ccc4c(c3)OCO4)ccc2O1	-0.7	3.2	-3.7	-2.0	11.9	.
COC(=O)CCC(=O)N(CCN(Cc1ccccc1)C(=O)CCC(=O)OC)Cc1ccccc1	-16.4*	.	.	-2.2	19.1	-5.1
CCC(=O)N1CC2(CCN(Cc3ccncc3)CC2)c2c(n(C)c3cc(OC)ccc23)[C@@H]1CO	-3.0	-5.8	15.7	.	-9.1	.
COc1ccc(N(CC(=O)Nc2ccc(F)c(F)c2)S(=O)(=O)c2c(C)n[nH]c2C)cc1	-25.6*	2.3	2.4	-0.9	-4.3	-2.5
O=C(NCC[C@H]1CC[C@H](NC(=O)C2CCC2)[C@H](CO)O1)Nc1ccc(Cl)cc1	-18.4	9.5	-5.8	3.6	0.1	.
C[C@@H]1CN([C@H](C)CO)C(=O)c2cc(NS(C)(=O)=O)ccc2O[C@@H]1CN(C)Cc1ccc(C(=O)O)cc1	4.2	4.0	25.6	0.9	9.5	.
